# Assay results published in the supplement of paper PMC6555819.
# Test system: RARb homodimer (NR concentration 270 nM)
# Test: PBM binding z-score (relative to random genomic background probes); higher = stronger binding; sequences stand for … in GC…GCGATTGACAGCGTAGAATGAAGG
# Outline: (§1)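 Probes were double-stranded and carried 34-nt variable regions with direct-repeat seeds, single-nucleotide variants, half-site ablations and random human genomic background sequences, printed on custom Agilent 4×180K protein-binding microarrays. Arrays were incubated 1 h with ligand-free nuclear receptor dimers in PBS pH 7.4, 2% milk, 0.02% Triton X-100, 1 mM DTT, 0.2 mg/mL BSA and 0.4 mg/ml salmon testes DNA. Antibodies against each partner (one per run) detected binding, and scanned fluorescence was regression-normalized. Binding z-scores use the random background probes as reference.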
row,Sequence,PBM binding z-score
1,ATCTCTAGGTAACAAGTTCACTGAAAGAGAGGAC,2.61
2,ACTAGCAGGCCAAGTTTGGGTCTCTCAAACAAAG,0.00651
3,TCTAGTTGGTCAAAGGGCACACACTCGAAATGCG,2.36
4,CCTTACGGCTCACTCCAGGTTATAGCATCGGAGT,0.313
5,ATCTCTAGGTAAAAGATCAGTGAATCCCGAGGAT,-0.353
6,CCAGACAGGTGCAAGGTAACTCAGTCTGGTACGC,-0.106
7,ATATGTAGATTAGCTGGGGTCATTCAGACTAGGC,3.49
8,ATAGACAGGTGATGAAGGTAACTCAGGCTATCAT,0.392
9,TAGCCAAGGTCATGCGGGCCAGTATAGTGTCGGC,4.42
10,GCTGCTAGGTCAAGTTGGTCAGCTAACGGGTACG,3.78
11,ATCTCTAGGTAACAAGTTCAGTTAAAGAGAGGAC,1.9
12,ATACCAAGGTGATCGTGAGGTAGTTGATACTAAC,0.262
13,AGAATGAGGTTATTAAGACCAGGGAATTGCGGTC,0.935
14,TCTTGTAGATCAAGCAGGTTAAGAGAGCCTGAGT,0.0574
15,CAGCCTAGGGCAGGGCCAGTATAGGAGGAACGTT,0.0483
16,CATACAGGGTCAGCTAGGCCAGAGGAGGGACGGC,3.12
17,ATATGTAGGTTAAGGGTCATTCACGTTGGTTCGC,3.78
18,ATCGAAAGGTCGATGAGGTGAGTATACACCGTTT,2.52

# Test system: RARg:RXRa (NR concentration 270 nM, RXRa partner concentration 90 nM)
# Test: as above
# Outline: as §1
row,Sequence,PBM binding z-score
1,ATATGTAGGTTAGCTGGGGTCACTCAGACTAGGC,4.29
2,CCGACTGGGGCAAAGGTTACCCTACTCAGTACGA,3.01
3,CCTAGTTGGTCAAGGTCACAGACGCTATAGGTAC,4.74
4,TAGCCTAGGTCATTGGGCCAGTTTAGTACGCATC,3.74
5,CCTTACGGGTCACGATGTTATAGCACGACGAGCG,5.22
6,CGAACGAGGGCATGAGTTGATTGCAAATGCCGAT,1.29
7,TCAGACAGGTGAAGGTAAATCAGGTACGCAGTCG,0.61
8,AGTCAAAGTTCAGTACGAGGTAACGTAAAGCACG,4.32
9,CGTCCAAGGTCAGCAGTTCAGTGAAAGCGACGTG,5.66
10,ATCGCTAGGTAAAGTTCAGTGAAAGATCGATAGA,1.75
11,ATATGTATGTTAGCTGGGGTCATTCAGACTAGGC,3.62
12,TCTTGTAGATCAATAGAGGTTAGGAAAGTGCGCT,0.947
13,TCTTCTAGATCAAGCAGGTTAAGAAAGCCTGAGT,0.248
14,CCTGCTAGGTCATGGACAGCTAATCTACAGTATG,4
15,TCTCGGAGGACACGATAGGTCAGAGCTCGACATC,2.49
16,GCGACTGGGGCAAAGCAGGTTACAATAAGGTTGG,0.682
17,TCATATAGGTAAAGGAGAAAGTCGAACGATATGA,0.547
18,CGAACGAGGGCATGAGTTGATAACAAATGCCGAT,1.37
19,GCGACTCGGGCATCAGCAGGTTACCATAACTTAA,0.257
20,CCTACTGGCCCATTCAGAGGTCATTGATCATATG,2.97

row,Sequence,PBM binding z-score
1,GGAACGAGGGCAAGTAGATAGCAGAGTTTGATGG,1.3
2,TCGAGAAGGTTAGTCGGGGCATTCAGCCAACATA,0.634
3,ATCTCTAGGTAACAAGTTCACTGAAAGAGAGGAC,2.27
4,ACTAGCAGGCCAAGTTTGGGTCTCTCAAACAAAG,-0.231
5,TCTAGTTGGTCAAAGGGCACACACTCGAAATGCG,2.72
6,CCTTACGGCTCACTCCAGGTTATAGCATCGGAGT,-0.122
7,ATCTCTAGGTAAAAGATCAGTGAATCCCGAGGAT,0.381
8,CCAGACAGGTGCAAGGTAACTCAGTCTGGTACGC,-0.306
9,ATATGTAGATTAGCTGGGGTCATTCAGACTAGGC,3.43
10,ATAGACAGGTGATGAAGGTAACTCAGGCTATCAT,0.0804
11,TAGCCAAGGTCATGCGGGCCAGTATAGTGTCGGC,5.81
12,GCTGCTAGGTCAAGTTGGTCAGCTAACGGGTACG,4.49
13,ATCTCTAGGTAACAAGTTCAGTTAAAGAGAGGAC,1.37
14,ATACCAAGGTGATCGTGAGGTAGTTGATACTAAC,0.422
15,AGAATGAGGTTATTAAGACCAGGGAATTGCGGTC,1.24
16,TCTTGTAGATCAAGCAGGTTAAGAGAGCCTGAGT,-0.24
17,CAGCCTAGGGCAGGGCCAGTATAGGAGGAACGTT,-0.0952
18,CATACAGGGTCAGCTAGGCCAGAGGAGGGACGGC,4.3
19,ATATGTAGGTTAAGGGTCATTCACGTTGGTTCGC,4.72
20,ATCGAAAGGTCGATGAGGTGAGTATACACCGTTT,3.5

# Test system: RARg homodimer (NR concentration 270 nM)
# Test: as above
# Outline: as §1
row,Sequence,PBM binding z-score
1,ATATGTAGGTTAGCTGGGGTCACTCAGACTAGGC,3.51
2,CCGACTGGGGCAAAGGTTACCCTACTCAGTACGA,1.49
3,CCTAGTTGGTCAAGGTCACAGACGCTATAGGTAC,5.11
4,TAGCCTAGGTCATTGGGCCAGTTTAGTACGCATC,3.68
5,CCTTACGGGTCACGATGTTATAGCACGACGAGCG,5.07
6,CGAACGAGGGCATGAGTTGATTGCAAATGCCGAT,1.48
7,TCAGACAGGTGAAGGTAAATCAGGTACGCAGTCG,0.667
8,AGTCAAAGTTCAGTACGAGGTAACGTAAAGCACG,4.54
9,CGTCCAAGGTCAGCAGTTCAGTGAAAGCGACGTG,6.02
10,ATCGCTAGGTAAAGTTCAGTGAAAGATCGATAGA,1.86
11,ATATGTATGTTAGCTGGGGTCATTCAGACTAGGC,2.31
12,TCTTGTAGATCAATAGAGGTTAGGAAAGTGCGCT,0.486
13,TCTTCTAGATCAAGCAGGTTAAGAAAGCCTGAGT,-0.0717
14,CCTGCTAGGTCATGGACAGCTAATCTACAGTATG,4.68
15,TCTCGGAGGACACGATAGGTCAGAGCTCGACATC,3.18
16,GCGACTGGGGCAAAGCAGGTTACAATAAGGTTGG,0.779
17,TCATATAGGTAAAGGAGAAAGTCGAACGATATGA,0.358
18,CGAACGAGGGCATGAGTTGATAACAAATGCCGAT,1.59
19,GCGACTCGGGCATCAGCAGGTTACCATAACTTAA,0.0755
20,CCTACTGGCCCATTCAGAGGTCATTGATCATATG,2.56

row,Sequence,PBM binding z-score
1,GGAACGAGGGCAAGTAGATAGCAGAGTTTGATGG,1.91
2,TCGAGAAGGTTAGTCGGGGCATTCAGCCAACATA,0.546
3,ATCTCTAGGTAACAAGTTCACTGAAAGAGAGGAC,2.04
4,ACTAGCAGGCCAAGTTTGGGTCTCTCAAACAAAG,-0.0296
5,TCTAGTTGGTCAAAGGGCACACACTCGAAATGCG,1.97
6,CCTTACGGCTCACTCCAGGTTATAGCATCGGAGT,0.148
7,ATCTCTAGGTAAAAGATCAGTGAATCCCGAGGAT,0.48
8,CCAGACAGGTGCAAGGTAACTCAGTCTGGTACGC,-0.108
9,ATATGTAGATTAGCTGGGGTCATTCAGACTAGGC,2.17
10,ATAGACAGGTGATGAAGGTAACTCAGGCTATCAT,0.356
11,TAGCCAAGGTCATGCGGGCCAGTATAGTGTCGGC,5.79
12,GCTGCTAGGTCAAGTTGGTCAGCTAACGGGTACG,5.42
13,ATCTCTAGGTAACAAGTTCAGTTAAAGAGAGGAC,1.45
14,ATACCAAGGTGATCGTGAGGTAGTTGATACTAAC,0.424
15,AGAATGAGGTTATTAAGACCAGGGAATTGCGGTC,0.733
16,TCTTGTAGATCAAGCAGGTTAAGAGAGCCTGAGT,-0.296
17,CAGCCTAGGGCAGGGCCAGTATAGGAGGAACGTT,0.654
18,CATACAGGGTCAGCTAGGCCAGAGGAGGGACGGC,4.65
19,ATATGTAGGTTAAGGGTCATTCACGTTGGTTCGC,3.42
20,ATCGAAAGGTCGATGAGGTGAGTATACACCGTTT,3.32
